# Experimental data published in PubChem BioAssay (Tox21).
# Results filed as inconclusive are left out. Unmarked numbers belong to inactive results. Active and inactive are the calls of the source. Calls come from the whole dose curve.
# Assay: Nuclear factor erythroid 2-related factor 2/antioxidant responsive element (Nrf2/ARE) small molecule agonists: luciferase reporter gene qHTS assay in human keratinocytes (AID 1919969); note: nearly all actives have a fitted effect of over 35% in size
# Conditions: KeratinoSens HaCaT ARE-luciferase, luminescence, 24 h; series mostly up to 92.4 µM; activity, positive = activation: at the top concentration
# Source text: National Center for Advancing Translational Sciences [NCATS]
# Division of Preclinical Innovation [DPI]
# U.S. Environmental Protection Agency [EPA]
# National Institutes of Environmental Health Sciences [NIEHS]
# National Toxicology Program [NTP]
# U.S. Food and Drug Administration [FDA]
# Oxidative stress has been implicated in the pathogenesis of a variety of diseases ranging from cancer to neurodegeneration. The antioxidant response element (ARE) signaling pathway plays an important role in the amelioration of oxidative stress. The KeratinoSens (Givaudan, Switzerland) is an in vitro test method which quantifies luciferase induction as a measure of activation of Keap1-Nrf2-antioxidationt/electrophile response element (ARE) dependant pathway in HaCaT human keratinocytes stably transfected with a selectable plasmid. The KeratinoSens assay is a cell-based assay with a reporter cell line to detect potential skin sensitizers by their ability to induce the Nrf2/ARE-response. The activation of the report gene under culture conditions can be detected by ONE-Glo Luciferase Assay System (Promega, Madison, WI). This cell line has been used to screen the Tox21 10K compound library to identify agonists that induce oxidative stress. The cytotoxicity of the Tox21 compound library against the KS-ARE cell line was tested in parallel by measuring the cell viability using CellTiter- Fluor assay system (Promega, Madison, WI) in the same wells.
# HaCaT derived cell line KeratinoSens were dispensed at 1,500 cells/5uL/well in 1536-well white wall/solid bottom plates using a Multidrop Combi (ThermoFisher Scientific, Waltham, MA) dispenser. After the assay plates were incubated at 37 C/5% CO2 for 5 h, 23 nL of compounds dissolved in DMSO, positive controls or DMSO only was transferred to the assay plate by a pintool workstation (Kalypsys, San Diego, CA). The plates were incubated at 37 C/5% CO2 for 23 h, followed by addition of 1uL/well of CellTiter-Fluor reagent into the assay plates using a Flying Reagent Dispenser (Aurora Discovery, San Diego, CA) for cell viability readout that measures cytotoxicity. After 1 h incubation at 37 C/5% CO2 the fluorescence intensity was measured using a ViewLux (PerkinElmer, Shelton, CT) plate reader. Then 4uL/well of One-Glo were added using a Flying Reagent Dispenser. After the plates were incubated at room temperature for 30 min, the luminescence intensity in the assay plates was measured using ViewLux plate reader.
# % is set by controls: 0 for no effect and ±100 for the full control effect; potency is the fitted concentration of half-maximal effect.
SMILES,"activity, positive = activation",Potency
Cc1ccc(N(CCO)CCO)cc1,12.2%,
CCCCCCCCCCCC(C)=O,5.66%,
c1ccc(CCNc2nc(-c3ccccc3)cs2)cc1,,596 nM (active)
O=c1[nH]sc2cc(Cl)ccc12,,13300 nM (active)
CCCCCC(C)N (stereo not given),3.97% [at 42.5 µM],
C/C=C/C(=O)OCC(C)C,8.44%,
CN(C)CCCOc1nn(Cc2ccccc2)c2ccccc12,-2.77% [at 42.5 µM],
COCCOC(=O)C1=C(C)NC(C)=C(C(=O)OC/C=C/c2ccccc2)C1c1cccc([N+](=O)[O-])c1 (stereo not given),-8.73% [at 42.5 µM],
CC(C)SCc1ccco1,0.126% [at 42.5 µM],
COC(=O)C(c1ccccc1Cl)N1CCc2sccc2C1 (stereo not given),0.368% [at 42.5 µM],
Cc1c(N)cccc1Cl,-2.43%,
CC1COc2c(N3CCN(C)CC3)c(F)cc3c(=O)c(C(=O)O)cn1c23 (stereo not given),-5.22% [at 42.5 µM],
CC(C)=CCC/C(C)=C/COC=O,-9.22%,
CC[N+](CC)(CC)Cc1ccccc1,4.7%,
O=C=Nc1cccc(C(F)(F)F)c1,-0.135%,
C[N+]1(CC2COC(c3ccccc3)(C3CCCCC3)O2)CCCCC1 (stereo not given),2.42% [at 42.5 µM],
CC1(C)OC(=O)Nc2ccc(Br)cc21,-8.44% [at 42.5 µM],
CN(C)CCc1c[nH]c2ccc(C[C@H]3COC(=O)N3)cc12,6.75% [at 42.5 µM],
O=C1CCCCO1,-9.16%,
NC(Cc1ccc(Cl)cc1)C(=O)O (stereo not given),-1.51% [at 0.349 µM],

SMILES,"activity, positive = activation",Potency
COC(=O)c1ccc(OC)cc1,-7.87%,
CO[Si](CCCNc1ccccc1)(OC)OC,2.36%,
CCCC(C)C(=O)OCC (stereo not given),-9.18%,
C/C=C(\C)C#N,-0.13%,
CCn1cc(C(=O)O)c(=O)c2cc(F)c(N3CCNC(C)C3)c(F)c21 (stereo not given),-0.52% [at 42.5 µM],
OC(CCN1CCCC1)(c1ccccc1)C1CCCCC1 (stereo not given),-5.55% [at 42.5 µM],
CC1=CC[C@H](C(C)C)C=C1,21.3%,
CCOc1ccccc1O[C@H](c1ccccc1)[C@H]1CNCCO1,-0.856% [at 42.5 µM],
CC(=O)NCCCCCC(=O)O,3.77% [at 42.5 µM],
CCN1CCN(c2cc(-c3ccc(F)cc3)c3c(n2)CCCCCC3)CC1,-2.3% [at 19 µM],
CCCCN(CCCC)C(C(N)=O)c1ccc(OC)cc1 (stereo not given),-8.48% [at 42.5 µM],
O=C(O)c1cc(Cl)cc([N+](=O)[O-])c1Cl,-0.0486%,
COc1ccc(-n2nc(C(F)F)cc2-c2ccc(S(C)=O)cc2)cc1 (stereo not given),-24.3%,
O=C(O)Cc1c(Cl)ccc(Cl)c1Cl,-9.82%,
NC12CC3CC(CC(C3)C1)C2,1.44% [at 42.5 µM],
Cc1nc(-c2ccc(OCC(C)C)c(C#N)c2)sc1C(=O)O,,53.1 nM (active)
COc1ccc(CN(CCN(C)C)c2ncccn2)cc1,-5.56% [at 42.5 µM],
CCN(CCCCOC(=O)c1ccc(OC)c(OC)c1)C(C)Cc1ccc(OC)cc1 (stereo not given),-12.6% [at 42.5 µM],
CC(=O)Nc1ccc(C)cc1C,11.6%,
CCC(C)(CCCC(C)C)OC(C)=O (stereo not given),-9.8%,
